NPR1 antag – human Npr1 receptor antagonism; hit rate 1.6% among 76,000; HEK293 hNpr1 GloSensor cGMP, ANP-stimulated luminescence; Potency, µM (series often up to 46.3 µM), for the others: at the highest dose activity change, negative = inhibition, usual class: inhibitors; P16066; calls by dose curve; also: nearly all actives have a fitted effect of over 60% in size
Target sequence (P16066 whole entry, looked up): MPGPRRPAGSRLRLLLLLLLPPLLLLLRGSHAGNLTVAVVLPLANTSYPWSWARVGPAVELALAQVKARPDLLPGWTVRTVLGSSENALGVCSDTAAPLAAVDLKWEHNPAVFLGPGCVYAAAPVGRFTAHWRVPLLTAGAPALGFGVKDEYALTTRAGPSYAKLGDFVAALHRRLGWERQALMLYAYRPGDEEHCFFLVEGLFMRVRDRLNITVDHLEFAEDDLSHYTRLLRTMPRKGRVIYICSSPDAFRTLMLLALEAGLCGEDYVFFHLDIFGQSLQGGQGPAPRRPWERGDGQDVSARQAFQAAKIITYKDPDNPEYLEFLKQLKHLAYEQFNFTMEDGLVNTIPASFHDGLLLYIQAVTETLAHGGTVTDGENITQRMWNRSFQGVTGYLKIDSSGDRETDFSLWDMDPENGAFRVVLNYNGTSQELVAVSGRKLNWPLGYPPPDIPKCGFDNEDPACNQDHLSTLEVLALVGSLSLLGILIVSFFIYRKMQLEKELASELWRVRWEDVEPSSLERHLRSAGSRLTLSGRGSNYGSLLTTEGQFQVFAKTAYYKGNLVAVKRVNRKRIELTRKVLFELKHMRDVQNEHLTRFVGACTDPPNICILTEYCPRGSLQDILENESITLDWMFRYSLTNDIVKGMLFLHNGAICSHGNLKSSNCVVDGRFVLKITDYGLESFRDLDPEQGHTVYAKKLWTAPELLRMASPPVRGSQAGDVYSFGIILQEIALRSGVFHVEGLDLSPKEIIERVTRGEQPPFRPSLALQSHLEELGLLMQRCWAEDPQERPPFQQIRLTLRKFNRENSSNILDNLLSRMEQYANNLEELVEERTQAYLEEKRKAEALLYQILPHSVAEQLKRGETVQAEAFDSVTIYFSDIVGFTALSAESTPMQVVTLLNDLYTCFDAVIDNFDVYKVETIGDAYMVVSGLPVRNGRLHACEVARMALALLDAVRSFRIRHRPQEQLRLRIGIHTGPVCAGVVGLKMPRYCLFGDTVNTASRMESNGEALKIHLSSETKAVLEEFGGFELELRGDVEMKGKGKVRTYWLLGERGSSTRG
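HEK293 cells stably expressing human Npr1 and cGMP GloSensor pGS-40F, loaded 2 h with 2% GloSensor reagent, given compound 30 min at room temperature. Luminescence read before and 20 min after 0.1 nM hNppA.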
Luciferase inh – inhibitors of firefly (Photinus pyralis) luciferase; P08659; hit rate 2.5% among 76,000; purified P. pyralis luciferase, luminescence, biochemical; Potency, µM (titrated, usually from 115 µM), actives largely listed as inhibitors; also: nearly all actives have a fitted effect of over 65% in size
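Biochemical qHTS: compound (6-point titration) added to 10uM D-luciferin plus 10uM ATP in Tris acetate pH 7.5 buffer with Mg, Tween-20 and BSA, then purified enzyme at 10nM; light output imaged.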
NIH3T3 tox – kills NIH 3T3 cells | NIH 3T3 viability, CellTiter-Glo ATP luminescence, 48-72 h | Potency, µM (top dose mostly 96.7 µM), without a hit: at the highest dose activity change, negative = cytotoxicity, hits mostly inhibitors | hit rate 4.3% among 94,000 | AID 1345082; also: nearly all actives have a fitted effect of over 55% in size
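Viability of NIH 3T3 cells after 48 or 72 hr compound treatment at 37 °C was assessed by CellTiter-Glo, with luminescence imaged following a 10 min room-temperature step.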
HEK293 tox – HEK 293 cell cytotoxicity; HEK 293 viability, ATP luminescence (CellTiter-Glo), 48-72 h; Potency, µM (series often up to 115 µM), for the others: at the top dose activity change, negative = cytotoxicity, actives largely listed as inhibitors; hit rate 6.6% among 94,000; also: nearly all actives have a fitted effect of over 60% in size
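Cytotoxicity was scored by loss of ATP-coupled luminescence (CellTiter-Glo) in HEK 293 cells. Compound treatment ran 48 or 72 hr at 37 degree Celsius, 5% CO2, 95% humidity.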
* marks the source's active call; other numbers are inactive results; i = inactive; u = inconclusive; x = no result given; [ ] = another dose, or the depositor's remark. Only some compounds are listed: those with a hit (about 11% of all), similar ones and a draw of the others. Unless noted, calls follow the shape of the dose curve; as a rule, active = well fitted curve in the direction sought with a large enough effect; inconclusive = small, poorly fitted or top-dose-only effect, or another doubt; inactive = no such curve, though single readings can be large; an effect the other way counts as inactive or inconclusive. % is scaled to controls: 0 for no effect and ±100 for the full control effect; potency is read from the fitted curve at half-maximal effect.

SMILES	NPR1 antag	Luciferase inh	NIH3T3 tox	HEK293 tox
CC(C)NC(=O)N[C@H]1CCN2C(=O)c3cc(/C=C/c4ccccc4)ccc3NC(=O)[C@H]12	4.6%[70.6 µM]	3.98µM*	i	1.6%[172 µM]
O=C1NC(=NC2CCCCC2)C2(CCN(Cc3cccnc3)CC2)N1c1cc(F)cc(F)c1	x	x	28.2µM*	i
CN1c2cccnc2CN(C2CCCCC2)CC[C@H]1CO	1.1%[70.6 µM]	i	-7.4%[230 µM]	-1.2%[230 µM]
Cc1cccc(CC(=O)NC2CCN(c3cc(-c4cccs4)[nH]n3)C2)c1 (stereo unspecified)	-16.1%	i	u	35.5µM*
O=C(NC1CCN(c2cc(-c3ccc(F)cc3)[nH]n2)C1)c1cccc(OC(F)(F)F)c1 (stereo unspecified)	-11.9%	i	u	39.8µM*
COCCN1C(=O)CCc2cc(NC(=O)c3ccc(OC(F)(F)F)cc3)ccc21	-7.6%	u	u	u
NC(=O)Cn1ccc2cc(OCC3CCN(c4cc(NC5CC5)ncn4)CC3)cnc21	17.8µM*	u	u	25.1µM*
CCS(=O)(=O)Nc1ccc(C2(C(=O)Nc3cccc(F)c3C)CCCCC2)cc1	-7.8%	i	u	39.8µM*
CC(=O)N1CC2(CCCN(Cc3cc4ccccc4[nH]3)C2)Cc2ccccc21 (stereo unspecified)	x	x	25.1µM*	u
Cc1nn(C)c(C)c1C(=O)N1CC(n2cc(COc3ccc(F)cc3)nn2)C1	x	x	-29.4%	0.0%
CC1(C(=O)NCc2cnccn2)CCCc2cnc(NCc3ccccc3)nc21 (stereo unspecified)	3.5%[70.6 µM]	i	89.1µM*	-4.0%[172 µM]
COc1cccc(-c2cc(-c3ccncc3)c3cncn3c2)c1OC	-3.5%[70.6 µM]	i	u	89.1µM*
O=C1N(c2ccccc2)c2ccccc2C12CCN(CC1CC1)C2 (stereo unspecified)	x	x	u	-21.9%
O=C(NCCC1=CCCCC1)c1cc2n(n1)CC(c1ccc(Cl)cc1)OC2 (stereo unspecified)	u	i	u	44.7µM*
O=C(c1ccccc1F)N1CCCN(c2ccc3nnc(C4CC4)n3n2)CC1	x	x	-23.2%	i
Cn1nc(C(=O)N2CCCN(c3cc(-c4ccccc4)[nH]n3)CC2)c2ccccc21	-2.2%	i	u	28.2µM*
COCc1ccccc1-c1cn(C)c(=O)n2cc(COc3ccc(Cl)cc3)nc12	u	i	u	u
CN1c2cc(C(=O)Nc3cccc(C(F)(F)F)c3)ccc2C(=O)N2CCCCCC21 (stereo unspecified)	-15.8%	i	u	u
O=C(NC[C@H]1Cn2c(-c3cccc(Cl)c3)cnc2CO1)Nc1ccccc1	u	i	u	100µM*
CC(C)N1C[C@@H]2C[C@H]1C(=O)N(Cc1ccccc1)c1ccccc1O2	-21.8%[70.6 µM]	i	50.1µM*	u
COc1ccc(Cl)cc1-c1ccc2c(c1)C(=O)N1CCN(C(=O)C3CCCCC3)C[C@@H]1C(=O)N2	1.9%	i	44.7µM*	u
C=CCNC(=O)OC1CN(CC=C)C(=O)CN([S+](=O)([O-])c2cccs2)C1 (stereo unspecified)	x	x	u	-18.1%
Cc1cc(C)cc(-c2ccc(CN3CCCC(NC(=O)Nc4ccc(Cl)cc4)C3)cc2)c1 (stereo unspecified)	x	x	-13.8%	-3.8%
O=C(C1CCCN1C(=O)C1CCCC1)N1CCC(c2nc3ccncc3[nH]2)CC1 (stereo unspecified)	x	x	-12.1%	3.7%
O=C1CN(Cc2cccc(-c3ccsc3)c2)CCN1c1cc(Cl)ncn1	-11.5%	i	u	79.4µM*
SMILES	NPR1 antag	Luciferase inh	NIH3T3 tox	HEK293 tox
COCCOC1CCOC2(CCN(C(=O)Cn3c(=O)oc4ccccc43)CC2)C1 (stereo unspecified)	5.1%	i	-3.1%	10.8%
Cc1ccccc1CN1CCC2(CC1)OC(=O)N(Cc1ccc(O)cc1)C2(C)c1ccccc1 (stereo unspecified)	-25.1%	i	31.6µM*	35.5µM*
COc1ccc(OCc2nc(C(=O)N3CCC4(CCCN(C)C4=O)C3)co2)cc1 (stereo unspecified)	-2.4%	u	u	-22.6%
COc1ccc(C(=O)NCC2Cn3cccc3CN2Cc2cccnc2)cc1 (stereo unspecified)	2.1%	i	u	u
Cc1c(C(C)NC(=O)c2cc(=O)[nH]c(=O)[nH]2)cnn1-c1cccc2ccccc12 (stereo unspecified)	-0.4%	i	-37.7%	u
O=C(NC1CC1)C1CCCCN1Cc1ccc(-c2ccsc2)cc1 (stereo unspecified)	x	x	79.4µM*	u
O=C(C[C@@H]1CCNC[C@@H]1Cc1cc(-c2ccc(F)cc2)on1)N1CCC(Cc2ccccc2)CC1	0.8%	i	20µM*	31.6µM*
